Where “and” joins values, the source holds several entries; their conditions need not be identical. Equal entries are not always repeated. Screen size: about 5,500 compounds; about 2,000 (36%) were called active. Not shown: some 18% with an inconclusive outcome. Rule as the data show it: active = normalized growth mostly below about 0.91 (no sharp cut-off); inconclusive = no clear call, values can overlap the other calls; inactive = mostly above about 0.92. The list shows a part of the results.
Assay: chemical genetic growth profiling, strain panel (AID 1159580);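 also: tested at 20 µM; growth read once vehicle control cultures reached saturation at 30 °C; 1 = growth at the plate median or of vehicle wells; lower values mean less growth of the strain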
Settings: S. cerevisiae deletion strains, growth OD

Measured: normalized growth

CC1=CCc2c(cc3oc(C)cc(=O)c3c2O)OC1
active: locus YAL013W, strain DEP1, stronger effect = lower value 0.886 | locus YDL074C, strain BRE1, stronger effect = lower value 0.703 | locus YDL192W, strain arf1, stronger effect = lower value 0.901 | locus YDR101C, strain arx1, stronger effect = lower value 0.887 | locus YDR162C, strain NBP2, stronger effect = lower value 0.738 | locus YDR195W, strain ref2 1.2 [resistant] | locus YDR318W, strain mcm21, stronger effect = lower value 0.885 | locus YDR502C, strain sam2, stronger effect = lower value 0.86 | locus YGR078C, strain PAC10, stronger effect = lower value 0.785 | locus YGR135W, strain pre9, stronger effect = lower value 0.802 | locus YGR229C, strain SMI1, stronger effect = lower value 0.679 | locus YGR252W, strain gcn5, stronger effect = lower value 0.741 | locus YHR079C, strain IRE1 (second series), stronger effect = lower value 0.91 | locus YIL066C, strain RNR3, stronger effect = lower value 0.858 | locus YJL187C, strain SWE1 (second series), stronger effect = lower value 0.867 | locus YJR043C, strain POL32, stronger effect = lower value 0.792
0.892 (active) and 0.959 (inactive): locus YHR030C, strain SLT2, stronger effect = lower value
0.756 (active) and 0.945 (inactive): locus YJL095W, strain BCK1, stronger effect = lower value
inactive: locus YAL021C, strain ccr4, stronger effect = lower value 0.991 | locus YAL026C, strain drs2, stronger effect = lower value 0.964 | locus YAL030W, strain snc1, stronger effect = lower value 0.972 | locus YBL061C, strain skt5, stronger effect = lower value 0.971 | locus YBR009C, strain hhf1, stronger effect = lower value 0.954 | locus YBR021W, strain FUR4, stronger effect = lower value 0.856 | locus YBR023C, strain chs3, stronger effect = lower value 0.977 | locus YBR171W, strain sec66, stronger effect = lower value 0.94 | locus YBR229C, strain ROT2, stronger effect = lower value 0.98 | locus YBR231C, strain swc5, stronger effect = lower value 0.966 | locus YBR279W, strain paf1, stronger effect = lower value 0.982 | locus YCL011C, strain gbp2, stronger effect = lower value 0.929 | locus YCL016C, strain dcc1, stronger effect = lower value 0.982 | locus YCL029C, strain bik1, stronger effect = lower value 0.951 | locus YCL061C, strain MRC1, stronger effect = lower value 0.954 | locus YCL069W, strain vba3, stronger effect = lower value 0.954 | locus YCR088W, strain abp1, stronger effect = lower value 0.961 | locus YDL005C, strain med2, stronger effect = lower value 1 | locus YDL035C, strain GPR1, stronger effect = lower value 0.863 | locus YDL040C, strain nat1, stronger effect = lower value 0.984 | locus YDL101C, strain DUN1, stronger effect = lower value 0.943 | locus YDL134C, strain PPH21, stronger effect = lower value 0.907 | locus YDL185W, strain tfp1, stronger effect = lower value 0.962 | locus YDR001C, strain nth1, stronger effect = lower value 0.949 | locus YDR069C, strain doa4, stronger effect = lower value 0.988 | locus YDR137W, strain rgp1, stronger effect = lower value 0.913 | locus YDR150W, strain NUM1, stronger effect = lower value 0.96 | locus YDR159W, strain sac3, stronger effect = lower value 1.02 | locus YDR297W, strain sur2, stronger effect = lower value 0.968 | locus YDR334W, strain swr1, stronger effect = lower value 0.965 | locus YDR335W, strain msn5, stronger effect = lower value 0.987 | locus YDR388W, stronger effect = lower value 0.957 | locus YDR392W, strain spt3, stronger effect = lower value 0.893 | locus YEL003W, strain gim4, stronger effect = lower value 0.929 | locus YEL037C, strain rad23, stronger effect = lower value 0.96 | locus YEL061C, strain CIN8 (second series), stronger effect = lower value 0.966 | locus YEL061C, strain CIN8, stronger effect = lower value 0.952 | locus YER015W, strain faa2, stronger effect = lower value 0.975 | locus YER016W, strain bim1, stronger effect = lower value 0.985 | locus YER110C, stronger effect = lower value 0.933 | locus YER111C, strain swi4, stronger effect = lower value 0.967 | locus YER155C, strain BEM2 (second series), stronger effect = lower value 0.867 | locus YER155C, strain BEM2, stronger effect = lower value 0.96 | locus YER167W, strain BCK2, stronger effect = lower value 0.924 | locus YFR010W, strain ubp6, stronger effect = lower value 0.953 | locus YGL078C, strain dbp3, stronger effect = lower value 0.944 | locus YGL086W, strain mad1, stronger effect = lower value 0.934 | locus YGL167C, strain pmr1, stronger effect = lower value 0.979 | locus YGL173C, strain kem1, stronger effect = lower value 0.959 | locus YGL227W, strain vid30, stronger effect = lower value 0.964 | locus YGL240W, strain doc1, stronger effect = lower value 0.951 | locus YGL248W, strain PDE1, stronger effect = lower value 0.901 | locus YGL253W, strain hxk2, stronger effect = lower value 0.987 | locus YHR013C, strain ard1, stronger effect = lower value 0.924 | locus YHR027C, strain rpn1, stronger effect = lower value 0.984 | locus YHR079C, strain IRE1, stronger effect = lower value 0.96 | locus YHR094C, strain hxt1, stronger effect = lower value 0.972 | locus YHR129C, strain ARP1, stronger effect = lower value 0.925 | locus YHR142W, strain chs7, stronger effect = lower value 0.888 | locus YHR200W, strain rpn10, stronger effect = lower value 0.921 | locus YIL073C, strain SPO22, stronger effect = lower value 0.909 | locus YIL125W, strain kgd1, stronger effect = lower value 0.964 | locus YIR030C, strain dcg1, stronger effect = lower value 0.969 | locus YJL092W, strain hpr5, stronger effect = lower value 0.956 | locus YJL095W, strain BCK1 (second series), stronger effect = lower value 0.98 | locus YJL115W, strain asf1, stronger effect = lower value 0.973 | locus YJL129C, strain trk1, stronger effect = lower value 0.912 | locus YJL134W, strain LCB3, stronger effect = lower value 0.978 | locus YJL154C, strain vps35, stronger effect = lower value 0.956 | locus YJL164C, strain tpk1, stronger effect = lower value 0.952 | locus YJL166W, strain qcr8, stronger effect = lower value 0.983 | locus YJL168C, strain set2, stronger effect = lower value 0.968 | locus YJR066W, strain TOR1, stronger effect = lower value 0.915

Reference: PubChem BioAssay AID1159580 (chemical genetic matrix, 2015)
